Measurements reported in publication PMC7862700, “An all-to-all approach to the identification of sequence-specific readers for epigenetic DNA modifications on cytosine”.

Experiments:
Test in all cases: DAPPL (digital affinity profiling via proximity ligation, sequencing); 10 mM Tris-HCl pH 7.5, 50 mM NaCl, 1 mM DTT, 4% glycerol, room temperature, 30 min; GST-TFs on glutathione beads, 16-mer random dsDNA library, 0.1% formaldehyde crosslink after washing; high values mean tight binding
Settings in all cases: protein: recombinant; tags: N-terminal GST; dsDNA, one strand shown
ERF = target: T1, ERF (Homo sapiens, UniProt P50548 1-548)
T1 sequence: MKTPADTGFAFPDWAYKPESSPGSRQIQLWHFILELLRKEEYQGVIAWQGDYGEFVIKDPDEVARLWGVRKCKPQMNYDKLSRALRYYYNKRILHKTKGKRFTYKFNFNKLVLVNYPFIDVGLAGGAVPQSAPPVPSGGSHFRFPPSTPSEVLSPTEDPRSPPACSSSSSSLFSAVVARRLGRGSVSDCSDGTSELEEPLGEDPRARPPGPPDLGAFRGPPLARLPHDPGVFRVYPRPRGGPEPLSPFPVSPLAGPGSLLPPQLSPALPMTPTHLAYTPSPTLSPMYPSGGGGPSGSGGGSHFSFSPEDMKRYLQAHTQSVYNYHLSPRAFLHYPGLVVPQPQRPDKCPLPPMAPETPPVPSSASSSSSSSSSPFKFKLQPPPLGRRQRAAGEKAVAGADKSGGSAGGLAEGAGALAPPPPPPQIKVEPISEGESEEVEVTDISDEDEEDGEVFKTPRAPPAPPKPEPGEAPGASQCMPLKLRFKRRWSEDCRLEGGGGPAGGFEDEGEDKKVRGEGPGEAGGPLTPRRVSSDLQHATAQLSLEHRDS
Method in brief: (§1)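 In yeast, human transcription factors were expressed with a GST fusion, then pulled down on glutathione beads and given DNA barcodes. Pooled with a tag-only sample, they were exposed to 200 nmole of a 16-mer random double-stranded DNA library (Tris/NaCl/DTT/glycerol buffer, room temperature, 30 min), washed, crosslinked with 0.1% formaldehyde, proximity-ligated using BsaI/T4 ligase for 1 h at 37 °C, PCR-amplified and read on an Illumina NextSeq500. Each hexamer's frequency of reads for a factor, divided by the matching frequency for the tag-only sample, gives the binding signal.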

ETV3L = target: T2, ETV3L (Homo sapiens, UniProt Q6ZN32 1-361)
T2 sequence: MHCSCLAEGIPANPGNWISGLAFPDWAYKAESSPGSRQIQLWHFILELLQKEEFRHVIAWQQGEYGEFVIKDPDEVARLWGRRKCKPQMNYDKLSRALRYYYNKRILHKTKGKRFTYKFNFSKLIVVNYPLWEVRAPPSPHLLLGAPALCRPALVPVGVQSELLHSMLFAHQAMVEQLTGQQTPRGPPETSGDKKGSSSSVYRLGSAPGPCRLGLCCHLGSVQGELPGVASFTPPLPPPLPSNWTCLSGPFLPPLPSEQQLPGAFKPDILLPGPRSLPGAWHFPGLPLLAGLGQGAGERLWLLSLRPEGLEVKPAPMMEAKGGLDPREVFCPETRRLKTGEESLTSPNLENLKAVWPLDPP
Method in brief: as §1

ETS2 = target: T3, ETS2 (Homo sapiens, UniProt P15036 1-469)
T3 sequence: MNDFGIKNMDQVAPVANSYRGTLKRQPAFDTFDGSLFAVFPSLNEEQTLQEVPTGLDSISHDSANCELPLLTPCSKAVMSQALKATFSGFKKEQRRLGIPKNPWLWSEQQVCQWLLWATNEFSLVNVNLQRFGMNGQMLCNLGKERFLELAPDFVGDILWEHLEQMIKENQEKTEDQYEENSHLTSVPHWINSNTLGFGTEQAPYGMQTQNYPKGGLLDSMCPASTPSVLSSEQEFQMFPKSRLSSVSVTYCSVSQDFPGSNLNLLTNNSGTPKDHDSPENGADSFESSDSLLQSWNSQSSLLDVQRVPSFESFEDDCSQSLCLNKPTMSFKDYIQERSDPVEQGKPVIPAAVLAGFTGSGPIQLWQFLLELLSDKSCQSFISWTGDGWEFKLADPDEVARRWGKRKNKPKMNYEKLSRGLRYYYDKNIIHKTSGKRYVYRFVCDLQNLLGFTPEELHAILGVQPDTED
Method in brief: as §1

SPDEF = target: T4, SPDEF (Homo sapiens, UniProt O95238 1-335)
T4 sequence: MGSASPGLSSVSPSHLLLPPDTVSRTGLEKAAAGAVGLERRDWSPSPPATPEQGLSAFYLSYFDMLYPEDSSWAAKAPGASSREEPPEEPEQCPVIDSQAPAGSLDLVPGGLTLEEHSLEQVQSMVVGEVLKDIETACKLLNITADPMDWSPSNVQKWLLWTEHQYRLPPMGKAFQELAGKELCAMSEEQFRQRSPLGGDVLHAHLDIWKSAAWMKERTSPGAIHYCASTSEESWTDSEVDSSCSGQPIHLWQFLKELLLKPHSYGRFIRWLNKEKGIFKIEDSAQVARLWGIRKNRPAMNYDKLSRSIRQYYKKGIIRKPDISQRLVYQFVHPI
Method in brief: as §1

ETV7 = target: T5, ETV7 (Homo sapiens, UniProt Q9Y603 1-341)
T5 sequence: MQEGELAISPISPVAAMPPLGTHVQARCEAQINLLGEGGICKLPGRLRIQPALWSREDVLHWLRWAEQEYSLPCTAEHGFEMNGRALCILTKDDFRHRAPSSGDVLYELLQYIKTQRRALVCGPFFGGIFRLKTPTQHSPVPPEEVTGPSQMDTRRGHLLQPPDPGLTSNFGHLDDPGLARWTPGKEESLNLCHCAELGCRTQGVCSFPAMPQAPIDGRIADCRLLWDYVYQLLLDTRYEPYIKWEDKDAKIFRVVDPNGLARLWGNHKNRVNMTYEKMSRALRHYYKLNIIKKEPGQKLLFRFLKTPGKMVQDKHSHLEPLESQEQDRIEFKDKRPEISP
Method in brief: as §1

ELF5 = target: T6, ELF5 (Homo sapiens, UniProt Q9UKW6-2 1-255)
T6 sequence: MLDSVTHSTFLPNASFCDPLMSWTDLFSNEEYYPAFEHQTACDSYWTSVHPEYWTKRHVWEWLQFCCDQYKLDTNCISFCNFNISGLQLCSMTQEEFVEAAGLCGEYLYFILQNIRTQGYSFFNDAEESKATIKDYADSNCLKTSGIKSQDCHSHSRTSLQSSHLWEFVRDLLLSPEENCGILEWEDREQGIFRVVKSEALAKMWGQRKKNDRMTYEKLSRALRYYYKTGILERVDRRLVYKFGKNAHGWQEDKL
Method in brief: as §1

ETV3 = target: T7, ETV3 (Homo sapiens, UniProt P41162-2 1-143)
T7 sequence: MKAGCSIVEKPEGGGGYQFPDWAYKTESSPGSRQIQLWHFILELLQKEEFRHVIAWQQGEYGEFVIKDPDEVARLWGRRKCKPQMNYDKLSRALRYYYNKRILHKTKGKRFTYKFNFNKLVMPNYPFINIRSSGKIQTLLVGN
Method in brief: as §1

ETV6 = ETV6 (Homo sapiens, UniProt P41212 1-452)
Method in brief: as §1

ETV6, sequence (P41212 whole entry): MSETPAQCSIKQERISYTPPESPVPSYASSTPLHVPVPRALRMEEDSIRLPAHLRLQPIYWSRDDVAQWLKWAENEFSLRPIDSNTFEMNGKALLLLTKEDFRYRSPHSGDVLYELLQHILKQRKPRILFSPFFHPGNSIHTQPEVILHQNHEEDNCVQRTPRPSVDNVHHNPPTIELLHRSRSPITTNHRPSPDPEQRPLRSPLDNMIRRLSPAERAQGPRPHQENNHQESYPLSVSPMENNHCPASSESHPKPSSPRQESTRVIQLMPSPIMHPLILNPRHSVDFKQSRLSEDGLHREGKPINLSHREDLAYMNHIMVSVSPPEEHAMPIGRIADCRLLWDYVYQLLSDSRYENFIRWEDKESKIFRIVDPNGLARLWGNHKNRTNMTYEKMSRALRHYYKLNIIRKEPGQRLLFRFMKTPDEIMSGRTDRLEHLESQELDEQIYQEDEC

## CCAAAA
ERF
  binding signal: 1.16 fold enrichment (6-mer frequency, TF over GST control)
ETV3L
  binding signal: 1.1 fold enrichment (6-mer frequency, TF over GST control)
ETS2
  binding signal: 1.11 fold enrichment (6-mer frequency, TF over GST control)
SPDEF
  binding signal: 1.11 fold enrichment (6-mer frequency, TF over GST control)
ETV7
  binding signal: 1.11 fold enrichment (6-mer frequency, TF over GST control)
ELF5
  binding signal: 1.11 fold enrichment (6-mer frequency, TF over GST control)
ETV3
  binding signal: 1.15 fold enrichment (6-mer frequency, TF over GST control)
ETV6
  binding signal: 1.2 fold enrichment (6-mer frequency, TF over GST control)

## AAGTAC
ERF
  binding signal: 1.42 fold enrichment (6-mer frequency, TF over GST control)
ETV3L
  binding signal: 1.39 fold enrichment (6-mer frequency, TF over GST control)
ETS2
  binding signal: 1.59 fold enrichment (6-mer frequency, TF over GST control)
SPDEF
  binding signal: 1.92 fold enrichment (6-mer frequency, TF over GST control)
ETV7
  binding signal: 1.65 fold enrichment (6-mer frequency, TF over GST control)
ELF5
  binding signal: 1.69 fold enrichment (6-mer frequency, TF over GST control)
ETV3
  binding signal: 1.62 fold enrichment (6-mer frequency, TF over GST control)
ETV6
  binding signal: 1.85 fold enrichment (6-mer frequency, TF over GST control)

## TCTCGA
ERF
  binding signal: 1.35 fold enrichment (6-mer frequency, TF over GST control)
ETV3L
  binding signal: 1.35 fold enrichment (6-mer frequency, TF over GST control)
ETS2
  binding signal: 1.44 fold enrichment (6-mer frequency, TF over GST control)
SPDEF
  binding signal: 1.2 fold enrichment (6-mer frequency, TF over GST control)
ETV7
  binding signal: 1.47 fold enrichment (6-mer frequency, TF over GST control)
ELF5
  binding signal: 1.27 fold enrichment (6-mer frequency, TF over GST control)
ETV3
  binding signal: 1.4 fold enrichment (6-mer frequency, TF over GST control)
ETV6
  binding signal: 1.47 fold enrichment (6-mer frequency, TF over GST control)

## TTATCC
ERF
  binding signal: 1.44 fold enrichment (6-mer frequency, TF over GST control)
ETV3L
  binding signal: 1.38 fold enrichment (6-mer frequency, TF over GST control)
ETS2
  binding signal: 1.51 fold enrichment (6-mer frequency, TF over GST control)
SPDEF
  binding signal: 1.76 fold enrichment (6-mer frequency, TF over GST control)
ETV7
  binding signal: 1.44 fold enrichment (6-mer frequency, TF over GST control)
ELF5
  binding signal: 1.56 fold enrichment (6-mer frequency, TF over GST control)
ETV3
  binding signal: 1.51 fold enrichment (6-mer frequency, TF over GST control)
ETV6
  binding signal: 1.47 fold enrichment (6-mer frequency, TF over GST control)

## CCCATT
ERF
  binding signal: 1.32 fold enrichment (6-mer frequency, TF over GST control)
ETV3L
  binding signal: 1.3 fold enrichment (6-mer frequency, TF over GST control)
ETS2
  binding signal: 1.43 fold enrichment (6-mer frequency, TF over GST control)
SPDEF
  binding signal: 1.19 fold enrichment (6-mer frequency, TF over GST control)
ETV7
  binding signal: 1.38 fold enrichment (6-mer frequency, TF over GST control)
ELF5
  binding signal: 1.4 fold enrichment (6-mer frequency, TF over GST control)
ETV3
  binding signal: 1.24 fold enrichment (6-mer frequency, TF over GST control)
ETV6
  binding signal: 1.29 fold enrichment (6-mer frequency, TF over GST control)

## CTGGAA
ERF
  binding signal: 1.26 fold enrichment (6-mer frequency, TF over GST control)
ETV3L
  binding signal: 1.36 fold enrichment (6-mer frequency, TF over GST control)
ETS2
  binding signal: 1.3 fold enrichment (6-mer frequency, TF over GST control)
SPDEF
  binding signal: 1.16 fold enrichment (6-mer frequency, TF over GST control)
ETV7
  binding signal: 1.32 fold enrichment (6-mer frequency, TF over GST control)
ELF5
  binding signal: 1.34 fold enrichment (6-mer frequency, TF over GST control)
ETV3
  binding signal: 1.27 fold enrichment (6-mer frequency, TF over GST control)
ETV6
  binding signal: 1.34 fold enrichment (6-mer frequency, TF over GST control)

## TTCATT
ERF
  binding signal: 1.31 fold enrichment (6-mer frequency, TF over GST control)
ETV3L
  binding signal: 1.3 fold enrichment (6-mer frequency, TF over GST control)
ETS2
  binding signal: 1.27 fold enrichment (6-mer frequency, TF over GST control)
SPDEF
  binding signal: 1.24 fold enrichment (6-mer frequency, TF over GST control)
ETV7
  binding signal: 1.23 fold enrichment (6-mer frequency, TF over GST control)
ELF5
  binding signal: 1.18 fold enrichment (6-mer frequency, TF over GST control)
ETV3
  binding signal: 1.16 fold enrichment (6-mer frequency, TF over GST control)
ETV6
  binding signal: 1.18 fold enrichment (6-mer frequency, TF over GST control)

## AACTAC
ERF
  binding signal: 1.54 fold enrichment (6-mer frequency, TF over GST control)
ETV3L
  binding signal: 1.44 fold enrichment (6-mer frequency, TF over GST control)
ETS2
  binding signal: 1.42 fold enrichment (6-mer frequency, TF over GST control)
SPDEF
  binding signal: 1.48 fold enrichment (6-mer frequency, TF over GST control)
ETV7
  binding signal: 1.39 fold enrichment (6-mer frequency, TF over GST control)
ELF5
  binding signal: 1.5 fold enrichment (6-mer frequency, TF over GST control)
ETV3
  binding signal: 1.45 fold enrichment (6-mer frequency, TF over GST control)
ETV6
  binding signal: 1.51 fold enrichment (6-mer frequency, TF over GST control)

## TTCGCT
ERF
  binding signal: 1.4 fold enrichment (6-mer frequency, TF over GST control)
ETV3L
  binding signal: 1.24 fold enrichment (6-mer frequency, TF over GST control)
ETS2
  binding signal: 1.3 fold enrichment (6-mer frequency, TF over GST control)
SPDEF
  binding signal: 1.2 fold enrichment (6-mer frequency, TF over GST control)
ETV7
  binding signal: 1.34 fold enrichment (6-mer frequency, TF over GST control)
ELF5
  binding signal: 1.23 fold enrichment (6-mer frequency, TF over GST control)
ETV3
  binding signal: 1.23 fold enrichment (6-mer frequency, TF over GST control)
ETV6
  binding signal: 1.23 fold enrichment (6-mer frequency, TF over GST control)
